# Assay results from PubChem BioAssay (NCI).
# This is part of a sample that, as a whole, favours compounds with a hit. Of some 83,000 tested, about 20% had one in any assay.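 Treatment: one concentration, 48 hours, 96-well format. Scoring: percent growth, with anything below 10 considered active.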 Values without a mark were called inactive. Active and inactive are the calls of the source.
# Key:
# Test in all cases: NCI-60 one-dose screen, 48 h (100 = growth as untreated, 0 = no growth, -100 = all killed)
# Conditions in all cases: 10 µM unless noted
# HCT-15 colon = test system: HCT-15 colon
# HT29 colon = test system: HT29 colon
# SNB-75 CNS = test system: SNB-75 CNS
# SNB-19 CNS = test system: SNB-19 CNS
# U251 CNS = test system: U251 CNS
# PC-3 prostate = test system: PC-3 prostate
# SK-MEL-5 melanoma = test system: SK-MEL-5 melanoma
# UACC-62 melanoma = test system: UACC-62 melanoma
# LOX IMVI melanoma = test system: LOX IMVI melanoma
# SK-MEL-28 melanoma = test system: SK-MEL-28 melanoma
# SK-MEL-2 melanoma = test system: SK-MEL-2 melanoma
# EKVX NSCLC = test system: EKVX NSCLC
# SN12C renal = test system: SN12C renal
# UO-31 renal = test system: UO-31 renal
# TK-10 renal = test system: TK-10 renal
# ACHN renal = test system: ACHN renal
# CAKI-1 renal = test system: CAKI-1 renal
# A498 renal = test system: A498 renal
# CCRF-CEM leukemia = test system: CCRF-CEM leukemia
# MOLT-4 leukemia = test system: MOLT-4 leukemia
Structure (SMILES),growth (HCT-15 colon),growth (HT29 colon),growth (SNB-75 CNS),growth (SNB-19 CNS) [%],growth (U251 CNS),growth (PC-3 prostate),growth (SK-MEL-5 melanoma),growth (UACC-62 melanoma),growth (LOX IMVI melanoma),growth (SK-MEL-28 melanoma),growth (SK-MEL-2 melanoma),growth (EKVX NSCLC) [%],growth (SN12C renal),growth (UO-31 renal),growth (TK-10 renal),growth (ACHN renal),growth (CAKI-1 renal),growth (A498 renal),growth (CCRF-CEM leukemia),growth (MOLT-4 leukemia)
Nc1ccc2c(c1)Cc1cc(Cl)c(Cl)cc1-2,51.5%,93.1%,84%,46.2,34.6%,68.5%,43.4%,63.4%,76.1%,78.6%,47.5%,48,57.2%,63.6%,101%,66.8%,65.4%,60.1%,32.2%,
COc1ccc(C(=O)COc2ccc(/C=C3\Oc4ccc5ccccc5c4C3=O)cc2)cc1,126%,111%,75.5%,85,99.5%,81%,95.7%,95.9%,93.5%,105%,77.9%,90.9,91.8%,-2.22% (active),142%,156%,96%,102%,,
Cc1ccc(-c2cc(-c3ccccc3)n(-c3ccccc3)n2)cc1,106%,96.7%,99.4%,95.4,97.7%,99.6%,106%,88.2%,99%,98.2%,74.6%,98.6,107%,79.1%,99.4%,95.3%,94.5%,92.1%,84.9%,81.5%
COc1cc(/C=N/NC(=O)c2ccc(C(F)(F)F)nc2Nc2ccc(Cl)cc2C)ccc1O,27.9%,45.2%,19.7%,54.4,33.8%,24.8%,-61.3% (active),44.5%,33.7%,42.5%,18.8%,38.4,68.6%,0.291% (active),49.7%,33.4%,39.6%,-37.9% (active),12.6%,-23.6% (active)
COC(=O)c1cc2c(/C=C3/NC(=S)NC3=O)coc2n1C,90.3%,116%,79.4%,101,70.7%,66.7%,96.5%,86.6%,98.2%,97%,107%,93.4,118%,50%,89.9%,95.2%,74.4%,99.6%,85.2%,
COc1ccc(CNC(=O)c2c(C)n([O-])c3ccccc3[n+]2=O)cc1,103%,102%,79.9%,97.7,97.3%,86.3%,76.6%,96.8%,96.8%,104%,95.8%,83.8,101%,32.9%,120%,109%,112%,96.1%,98.4%,93.4%
OC(c1cc(-c2cccc(Cl)c2)nc2ccccc12)C1CCCCN1 (centres undefined),-61.9% (active),-74.5% (active),-5.41% (active),18.1,-85.1% (active),-26.2% (active),-67.5% (active),-41.2% (active),-90.7% (active),-94.2% (active),-92% (active),47.3,-5.08% (active),-44.8% (active),-63.2% (active),-0.726% (active),-36.5% (active),56.3%,-8.29% (active),-30.6% (active)
COc1ccc(C2CC(c3ccc4c(c3)OCO4)=NN2C=O)cc1 (centres undefined),102%,98%,76.4%,93.9,102%,93.4%,95.9%,82.1%,95.4%,107%,100%,91.7,106%,87.4%,93.4%,103%,102%,91.2%,93.9%,101%
O=C1Nc2ccc(C(=O)O)c(O)c2C1=O,110%,117%,103%,107,106%,95.7%,104%,101%,54.5%,111%,103%,97.8,107%,91.7%,107%,104%,92.2%,102%,94.9%,110%
O=C(O)c1ccc(CNS(=O)(=O)c2ccc3ccccc3c2)cc1,104%,102%,90.8%,104,106%,104%,105%,102%,100%,106%,0.434% (active),111,100%,94.7%,109%,101%,112%,102%,117%,84.1%
CC(=O)[C@H]1CC[C@H]2[C@@H]3C[C@H](C)C4=CC(=O)CC[C@]4(C)[C@H]3C(=O)C[C@]12C,97.3%,101%,89.6%,100,98.2%,91.2%,100%,97.1%,92.2%,115%,98.9%,114,94.5%,87%,104%,95.8%,94.8%,74%,104%,92.3%
CC(=O)Nc1ccc(C(=O)COc2cccc(/C=C3\CCc4ccccc4C3=O)c2)cc1,89%,101%,78.7%,94.1,83.4%,76.1%,64.4%,83.6%,71.5%,109%,51.2%,80.3,99.5%,5.8% (active),103%,92.1%,254%,92.7%,11.6%,38%
Cc1ccc(S(=O)(=O)NCCN2c3nc4ccccc4cc3Sc3cc4ccccc4nc32)cc1,103%,56.1%,-13% (active),64.3,34.4%,77.3%,82.7%,66.9%,66.5%,87.8%,44.2%,70.3,66%,-32% (active),84.5%,54.2%,92.5%,149%,93.7%,
O=C(/C=C/c1ccc([N+](=O)[O-])cc1)c1ccc2c3c(cccc13)CC2,59.5%,77.2%,89%,82.6,13.7%,52.9%,97.8%,80.2%,67.6%,63.9%,-24.8% (active),87.3,89.8%,19.2%,107%,99.1%,72.1%,-63.2% (active),35.5%,
Nc1ccc(Oc2c(F)c(F)c(Oc3ccc(N)cc3)c(F)c2F)cc1,86.7%,108%,89.5%,94.8,83.3%,84.4%,111%,90.9%,86.5%,115%,17.5%,105,103%,63.6%,101%,93.5%,95.6%,111%,78.2%,
O=Cc1ccccc1C(=O)O,103%,100%,99.4%,107,96.9%,96.1%,101%,100%,101%,106%,109%,94,104%,90%,93.2%,103%,96%,109%,104%,98.6%

Structure (SMILES),growth (HCT-15 colon),growth (HT29 colon),growth (SNB-75 CNS),growth (SNB-19 CNS) [%],growth (U251 CNS),growth (PC-3 prostate),growth (SK-MEL-5 melanoma),growth (UACC-62 melanoma),growth (LOX IMVI melanoma),growth (SK-MEL-28 melanoma),growth (SK-MEL-2 melanoma),growth (EKVX NSCLC) [%],growth (SN12C renal),growth (UO-31 renal),growth (TK-10 renal),growth (ACHN renal),growth (CAKI-1 renal),growth (A498 renal),growth (CCRF-CEM leukemia),growth (MOLT-4 leukemia)
CCOC(CNCc1cc(C)c2[nH]c3ccccc3c2c1C)OCC,80.7%,53.1%,73.6%,78.6,83.2%,58.6%,79.8%,77.9%,77.2%,97.3%,62.2%,90,69.7%,45.1%,77.3%,88.3%,71.4%,39.8%,77.5%,62.5%
COC(=O)c1c(NC(=O)CSc2nnnn2-c2ccc(OC)cc2)sc(C)c1C,101%,107%,79.4%,102,99.6%,85%,115%,74.8%,91.2%,108%,18.8%,74.8,81.6%,84.6%,152%,87.3%,102%,110%,83.8%,90.8%
O=C(Nc1ccccc1OC(=O)c1ccccc1)c1ccccc1,88.5%,51.9%,101%,87.4,47%,88.5%,97.4%,82.6%,60.1%,118%,83.1%,110,69.6%,77.4%,101%,98.9%,91.5%,81.4%,27.1%,26.2%
COc1cc(NC(=O)NCc2ccco2)ccc1-c1ccc(NC(=O)NCc2ccco2)cc1OC,48.7%,33.7%,65.3%,72.9,12.4%,33.6%,30.6%,45.3%,45.4%,79.8%,76.3%,73,69.4%,73.4%,37.7%,60.2%,105%,65.8%,61.3%,
O=C(NN1C(=O)c2cc(C(=O)O)c(C(=O)O)cc2C1=O)c1ccncc1,103%,108%,145%,106,100%,84.6%,106%,92.3%,109%,94.2%,104%,108,93.9%,112%,88.4%,102%,98.2%,112%,103%,98.6%
COCCCNS(=O)(=O)c1ncnc2nc[nH]c12,124%,125%,116%,122,124%,106%,109%,112%,111%,152%,147%,101,114%,96.9%,140%,118%,101%,87%,101%,102%
COc1c(O)cc2c(c1CC=C(C)C)OC(=O)c1c(cc(O)c(CC=C(C)C)c1O)O2,44.1%,86.9%,49.7%,48.4,27.2%,24.5%,40.8%,67.2%,-27.5% (active),80.5%,55.5%,78.5,10.4%,45.1%,42%,30.2%,50.6%,116%,32.2%,20.6%
O=C(CC1Sc2ccccc2NC1=O)NNc1cccc(Cl)c1Cl (centres undefined),97.1%,93.4%,92.2%,77.7,83.7%,70.9%,85.5%,85.1%,88.8%,101%,87%,91.3,87.5%,61.8%,89.9%,91.4%,90.4%,61.5%,70.8%,
COC(=O)C1=CCC(n2cnc3c(N)ncnc32)O1 (centres undefined),109%,103%,98.1%,104,104%,98%,104%,92.8%,96.4%,115%,94.5%,101,103%,91.5%,104%,110%,75.1%,116%,98.8%,91.3%
COc1ccc(NS(=O)(=O)N2CCCCC2)cc1,115%,102%,115%,96.4,111%,91.8%,97.1%,82.5%,100%,123%,99.1%,115,93%,76.4%,102%,104%,103%,80%,89.6%,
O=C1NC(=S)S/C1=C\c1cc(Br)ccc1O,97.8%,119%,97.8%,107,99.9%,104%,92.6%,84.8%,100%,111%,100%,107,102%,67.6%,107%,93.5%,99.5%,76%,79.2%,107%
O=C(O)C1CCN(S(=O)(=O)c2ccc(-c3ccccc3)cc2)CC1,107%,111%,102%,103,104%,80.9%,108%,94.5%,103%,91.4%,5.44% (active),103,101%,101%,133%,109%,104%,104%,90.1%,107%
O=C1OC(Oc2ccccc2)(c2ccccc2)c2ccccc21 (centres undefined),99.7%,102%,97.2%,115,91.4%,91.2%,112%,100%,89.2%,127%,104%,133,110%,102%,109%,102%,87.4%,79.9%,103%,76%
NS(=O)(=O)c1ccc(-n2ncc3c(N/N=C/c4ccccc4)ncnc32)cc1,108%,81%,104%,80.4,89.7%,80.6%,86.7%,96.8%,91.7%,95.3%,70.5%,108,93%,68.8%,93.6%,94.7%,53.4%,111%,84.6%,
O=C(C(=O)N1CCOCC1)c1cn(CCCn2cc(C(=O)C(=O)N3CCOCC3)c3ccccc32)c2ccccc12,104%,99.7%,94.7%,93.9,102%,89.9%,100%,93.5%,104%,110%,100%,104,96.3%,75.3%,97.6%,100%,104%,134%,-13.1% (active),104%
Cc1ccc(S(=O)(=O)N2CCN(C(=O)CSc3nc4ccc(C)cc4[nH]3)CC2)cc1,110%,117%,109%,100,106%,88.3%,116%,82.3%,101%,85.3%,5.46% (active),97,107%,93.3%,129%,113%,116%,99.7%,94.6%,74.4%
